# Only some compounds are listed: those with a hit (about 13% of all), similar ones and a draw of the others.
# miR-21 act: qHTS Assay for Modulators of miRNAs and/orActivators of miR-21; HeLa miR-21 FLuc reporter, luciferase, 48 h; Potency, µM (series often up to 38.3 µM), usual class: activators; 340,000 tested, under 10 active; AID 2288, 2010;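 note: miR-21 action dims this reporter so a rising signal means less miR-21 action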
#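 HeLa miR-21-FLuc reporter line, endogenous miR-21; 2000 cells/well in DMEM/10% FBS; compound titration up to ~40uM final, 48 h, 37 degree Celsius; luciferase detection reagent, 15 min lysis, CCD luminescence.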
# G9a block: qHTS Assay for Inhibitors of Histone Lysine Methyltransferase G9a; G9a H3K9 monomethylation, AlphaScreen, 2 h; AID 504332, 2011; Potency, µM (doses to about 102 µM), usual class: inhibitors; hit rate 8.8% among 350,000; note: nearly all actives have a fitted effect of over 75% in size
# Target sequence (Q96KQ7 913-1193 limits assumed): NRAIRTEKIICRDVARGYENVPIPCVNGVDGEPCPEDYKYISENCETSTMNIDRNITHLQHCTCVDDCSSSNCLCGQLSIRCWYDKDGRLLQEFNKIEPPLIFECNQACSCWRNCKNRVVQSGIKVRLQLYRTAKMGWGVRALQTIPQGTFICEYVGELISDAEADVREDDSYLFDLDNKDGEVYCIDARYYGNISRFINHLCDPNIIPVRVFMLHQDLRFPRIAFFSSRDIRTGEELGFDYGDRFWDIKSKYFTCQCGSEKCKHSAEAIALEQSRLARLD
#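 G9a (20 nM) was preincubated 15 min with compound, then reacted 2 h at room temperature with 500 nM biotin-H3K9 peptide and 20 µM SAM. Monomethyl-H3K9 detected by AlphaScreen using anti-H3K9me1 antibody.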
# Sfp PPTase inh: qHTS Assay for Inhibitors of Bacillus subtilis Sfp phosphopantetheinyl transferase (PPTase); Biochemical Sfp PPTase activity, qHTS; Potency, µM, usual class: inhibitors; hit rate 3.5% among 310,000;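 note: the enzyme is Sfp with the accession as filed and its product quenches rhodamine fluorescence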
#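 After 15 min at room temperature with compound, 15 nM Sfp received 5 uM rhodamine-CoA plus 12.5 uM BHQ-2-ybbR (50 mM Hepes pH 7.6, 10 mM MgCl2). Rate came from the fluorescence difference over 30 min, ex 525/em 598 nm.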
# Lamin A splicing: qHTS Assay for Modulators of Lamin A Splicing. HeLa LMNA splicing GFP/RFP minigene ratio, 48 h. Potency, µM (top dose mostly 46.1 µM), hits mostly inhibitors. hit rate 0.01% among 200,000. AID 1487, 2009; active = well fitted inhibition curve with a large enough effect in the signal ratio, with a control signal flat, not every such curve was filed as active; inconclusive = small, poorly fitted or top-dose-only effect, or effect the other way, or a change in a side signal; the % refers to the signal ratio
#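 S3 HeLa stable clones carrying a lamin A-EGFP splicing minigene plus DsRed2 were seeded at 600 cells/well in Opti-MEM with 2% FBS, pin-dosed and incubated 48 h at 37°C. Acumen cytometry (488 nm) gave the GFP/RFP total-intensity ratio.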
# ALDH1A1 block: qHTS Assay for Inhibitors of Aldehyde Dehydrogenase 1 (ALDH1A1); Aldehyde dehydrogenase 1A1 (Homo sapiens), P00352; Purified ALDH1A1, NADH fluorescence, propionaldehyde substrate; Potency, µM (series often up to 75.3 µM), hits mostly inhibitors; hit rate 7.3% among 220,000; AID 1030, 2008; active = well fitted inhibition curve with a large enough effect, not every such curve was filed as active; inconclusive = small, poorly fitted or top-dose-only effect, or another doubt; inactive = no such curve, though single readings can be large or run the other way
# KDM4E inh: qHTS Assay for Inhibitors of Human Jumonji Domain Containing 2E (JMJD2E); Lysine-specific demethylase 4E (Homo sapiens), B2RXH2; hit rate 1.6% among 230,000; Potency, µM (highest dose often 57.1 µM), actives largely listed as inhibitors; JMJD2E catalytic domain, FDH-coupled NADH fluorescence (FDH is formaldehyde dehydrogenase); note: nearly all actives have a fitted effect of over 50% in size
# Target sequence (B2RXH2 1-337 limits assumed): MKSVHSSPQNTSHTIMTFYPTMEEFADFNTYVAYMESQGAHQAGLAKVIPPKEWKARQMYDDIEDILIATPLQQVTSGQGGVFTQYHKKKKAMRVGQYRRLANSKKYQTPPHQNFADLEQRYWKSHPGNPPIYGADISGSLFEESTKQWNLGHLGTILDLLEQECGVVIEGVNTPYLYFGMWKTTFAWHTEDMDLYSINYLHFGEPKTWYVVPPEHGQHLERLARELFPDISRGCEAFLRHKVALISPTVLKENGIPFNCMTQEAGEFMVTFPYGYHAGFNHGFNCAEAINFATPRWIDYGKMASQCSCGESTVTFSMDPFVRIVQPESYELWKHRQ
# A number is an active result; n = inactive; u = inconclusive; x = no result given; [ ] = dose if it differs, or a comment. Unless noted, calls come from the whole dose curve; as a rule, active = well fitted curve in the direction sought with a large enough effect; inconclusive = small, poorly fitted or top-dose-only effect, or another doubt; inactive = no such curve, though single readings can be large; an effect the other way counts as inactive or inconclusive.
SMILES,miR-21 act,G9a block,Sfp PPTase inh,Lamin A splicing,ALDH1A1 block,KDM4E inh
O=C(Nc1nccs1)c1cc(-c2ccccn2)nc2c(Cl)cccc12,n,n,n,x,x,x
Cc1ccc2cc(C3CC(c4ccco4)=NN3S(C)(=O)=O)c(Cl)nc2c1 (stereo not given),n,x,u,x,18µM,n
CCCCN1C(C)=CC(=C2C(=O)c3ccccc3C2=O)C=C1C,n,n,n,x,14.1µM,n
COc1cc(S(=O)(=O)Nc2ccc3cn[nH]c3c2)ccc1Cl,n,u,n,x,n,n
Cc1cccc(/N=C/c2c(O)cc(C)oc2=O)n1,n,13µM,n,n,u,u
C=CCN1C(=O)[C@]2(c3ccccc31)C1CCCC=C1C(C#N)=C(N)C2(C#N)C#N (stereo not given in full),n,x,n,n,4µM,n
Nc1nc(OCC2CCCCC2)c2[nH]cnc2n1,n,n[12.7 µM],n,x,x,x
CCn1c(-c2nn(-c3ccc(C)cc3)ccc2=O)n[nH]c1=S,n,u,n,x,n,u
Cc1ccc(-c2nc(N)n(C(=O)c3ccco3)n2)cc1,n,n,n,n,u,u
CCOc1ccc(CCNC(=O)/C=C/c2ccco2)cc1OCC,n,35µM,n,x,x,x
O=C(c1ccc(-c2cccc(C(F)(F)F)c2)o1)N1CCCCCCC1,x,50.1µM,x,x,x,x
O=C(CSc1nnc(NC(=O)C2CC(=O)N(c3ccccc3)C2)s1)NCc1ccco1 (stereo not given),n,u,n,x,x,x
Cc1ccc2nc(Cl)c3nnnn3c2c1,n,n,n,x,28µM,u
Cc1ccc(-n2c(=O)c3c(c4cc(C)ccc4n3C)n(CC(=O)NCc3ccccc3)c2=O)cc1,n,n,x,n,x,x
O=[N+]([O-])c1cccc2ccc(/C=C/c3ccc(Cl)cc3)nc12,n,79µM,n,u,n,n
C/C(=N\Nc1ccc(Cl)c(Cl)c1)c1ccc(-n2ccnc2)cc1,n,11.2µM,n,u,u,n
COc1ccc2c(C)cc(SC3CCOC3=O)nc2c1 (stereo not given),n,n,n,n,n,n
O=C1CCCN1CCCNc1ncnc2c1[nH]c1ccc(Cl)cc12,n,n,n,n,u,u
CCOC(=O)C1=C(N)Oc2cc(O)ccc2C1c1ccc(C)cc1 (stereo not given),n,x,n,x,x,x
O=C1c2ccccc2C(=O)c2c(Nc3ccc(CCO)cc3)ccc(O)c21,n,3.5µM,u,u,n,n
Oc1c(C(c2cccc(Br)c2)N2CCCC2)sc2nc(-c3ccco3)nn12 (stereo not given),n,n,x,n,x,x
COc1cc(-c2c(NC(=O)c3ccco3)oc3ccccc3c2=O)cc(OC)c1OC,n,n,n,x,x,x
COCCCNC(=O)CCSc1ccc(Cl)cc1,n,n,n,n,n,n
CCC(C(=O)O)n1c(C(F)(F)F)nc2ccccc21 (stereo not given),n,n[12.7 µM],n,n,n,n
CCC(=O)NC(c1ccc(OC)c(OC)c1)c1cc(Cl)c2cccnc2c1O (stereo not given),u,x,56.2µM,x,n,n
SMILES,miR-21 act,G9a block,Sfp PPTase inh,Lamin A splicing,ALDH1A1 block,KDM4E inh
CCCCNc1nc2c(S(=O)(=O)c3ccc(C)c(C)c3)nnn2c2ccsc12,n,n,x,x,x,x
S=c1[nH]nc(-c2cccc(Cl)c2)n1/N=C/c1ccco1,n,3.5µM,50µM,x,x,n
Cc1ccc(/C=C2\SC(=S)N(CCC(=O)NNC(=O)c3cccc(O)c3)C2=O)cc1,n,n,n,x,x,x
Cc1ccc2cc(C(c3nnnn3Cc3ccccc3)N3CCc4ccccc43)c(=O)[nH]c2c1C (stereo not given),n,20µM,50.1µM,n,u,n
CCCC[C@H](NC(=O)[C@H](CC(C)C)NC(=O)[C@@H](Cc1c[nH]c2ccccc12)NC(=O)[C@H](Cc1ccccc1)NC(=O)[C@@H](Cc1c[nH]c2ccccc12)NC(=O)[C@H](CC(N)=O)NC(=O)[C@@H](Cc1c(Cl)cccc1Cl)NC(=O)[C@@H]1CCCN1C(=O)[C@H](Cc1ccccn1)NC(=O)[C@@H]1CCCN1C(=O)[C@H](N)CCCCNC(=O)c1cccnc1)C(N)=O,x,x,n,x,x,x
CCOC(=O)c1c(NC(=O)c2cc(-c3ccc(OC)cc3)on2)sc(C)c1C,n,8.9µM,x,x,x,x
CC(C)c1onc(C(=O)Nc2sc3c(c2C#N)CCC3)c1[N+](=O)[O-],n,u,56.2µM,u,12.6µM,n
Cc1cc2ccccc2n1CCNC(=O)C1CC1,n,71µM,n,x,x,x
O=C(NNc1nc2ccccc2s1)C1CC1,n,n[12.7 µM],45µM,n,n,n
[N-]=C=C1C(=S)NC(=O)[C@H]([n+]2ccccc2)[C@H]1c1ccc(Cl)cc1,n,x,n,x,14.1µM,u
Cc1nnc(N2C(=O)c3oc4ccccc4c(=O)c3C2c2ccc(Cl)cc2)s1 (stereo not given),n,n,x,n,x,x
CCOC(=O)c1ccc(NC(=O)c2nn(C)c3c2COc2ccccc2-3)cc1,n,14.1µM,x,x,x,x
Cc1[nH]n(-c2ncc(-c3ccccc3)s2)c(=O)c1C(c1ccc(Cl)cc1)C(C#N)C#N (stereo not given),n,u,u,u,28.2µM,n
CCc1ccccc1NC(=O)c1sc2nc(C)cc(COC)c2c1N,n,n,x,n,x,x
O=C(OCC1CO1)C1CCCCC1C(=O)OCC1CO1 (stereo not given),x,x,x,x,n,x
CC1=NN(C(N)=S)C(=O)C1N=Nc1ccccc1 (stereo not given),n,n,u,u,22.4µM,n
CCOc1ccc(NC(=S)N(CCCN2CCOCC2)Cc2cn(C)c3ccccc23)cc1,n,u,n,n,3.98µM,n
CCN(CC)S(=O)(=O)c1ccc(C)c(NC(=O)COC(=O)C=C(C)C)c1,n,n,n,x,x,n
O=[N+]([O-])c1cc2c(cc1/C=N/n1c(-c3ccccc3)n[nH]c1=S)OCO2,n,1.4µM,40µM,n,13µM,n
C[C@@H](C(=O)NCc1cccc2ccccc12)[C@H]1C[C@]1(C)[C@H](NC(=O)OCc1ccccc1)c1ccccc1,x,x,n,x,u,n
Cc1nc(N2CCN(Cc3ccc(Cl)cc3)CC2)c2oc3ccccc3c2n1,n,x,22µM,x,x,u
CCCn1c2ccccc2c2cnn(CC(=O)NCc3cc(OC)ccc3OC)c(=O)c21,n,n,x,n,x,x
CC(=O)ON(C(C)=O)S(=O)(=O)c1ccc(Cl)cc1,x,x,u,x,n,n
Cc1ccc(-c2ccc(=O)n(CC(=O)NC(C)c3ccccc3)n2)cc1 (stereo not given),n,n,x,n,x,x
O=c1[nH]c2ccc(Cl)cc2c(=O)n1Cc1ccco1,n,n[12.7 µM],n,n,u,n
COc1ccccc1NC(=O)C(C)Sc1nnnn1C (stereo not given),n,n,n,u,8.9µM,n
COc1ccc(CCNC(=O)/C=C/c2ccco2)cc1,n,x,n,x,x,x
COc1cc(/C=C/c2[nH]c(=O)[nH]c(=O)c2[N+](=O)[O-])cc([N+](=O)[O-])c1O,n,45µM,n,x,x,x

# Compound activity deposited in PubChem by National Center for Advancing Translational Sciences (NCATS).
